# About 3,200 (25%) of roughly 13,000 compounds showed an effect of 50% or more. Some of the results follow.
# Test system: P. falciparum stage V gametocytes
# Set-up: BacTiter-Glo ATP luminescence viability of purified stage V gametocytes in 384-well plates, per cent inhibition versus DMSO
# Settings: 48 h, 5 µM; inhibitor
row,Compound,% Inhibition [%]
1,O=C(NCCCCCN1CCC(c2c[nH]c3ccccc23)CC1)Nc1cccc(C(F)(F)F)c1 [TCMDC-139217],-48
2,COc1cccc(-c2csc(C(=O)NCC3CCN(Cc4ccc(C(C)(C)C)cc4)C3)c2)c1 (stereo not drawn) [TCMDC-134447],100.1
3,Cn1nc(C(F)(F)F)c(-c2ccc(F)cc2)c1NC(=O)Nc1ccc(F)cc1F [TCMDC-123774],47.06
4,CCCCCN1CCCN(Cc2cccc(NC(=O)c3ccc(-c4ccccc4)cc3)c2)CC1 [TCMDC-141845],-85.57
5,O=C(Nc1ccc([N+](=O)[O-])cc1Br)c1cc2ccccc2nc1Cl [TCMDC-124537],29.24
6,CCS(=O)(=O)c1ccc(OC)c(Nc2nccc(-c3c(-c4cccc(NC(=O)c5c(F)cccc5F)c4)nn4ncccc34)n2)c1 [TCMDC-135682],81.78
7,CN(C)CCOc1ccc(-c2cc(-c3ccc(Cl)c(O)c3)c(-c3ccncc3)o2)cc1 [TCMDC-141254],-18.41
8,NC(N)=Nc1nc(-c2cccc(NC(=O)NCC(c3ccccc3)c3ccccc3)c2)cs1 [TCMDC-139555],-30.72
9,O=C(Nc1ccc2c(c1)CCN(C1CCC1)CC2)c1ccc(-n2ccnc2)cn1 [TCMDC-135973],3.666
10,Cn1c2c(c3ccccc31)CN(CCC1(c3ccc(Cl)c(Cl)c3)CN(C(=O)Cc3ccccc3)CCO1)CC2 (stereo not drawn) [TCMDC-135563],32.52
11,CC(=O)Nc1ncc(C(=O)Nc2cccc(-c3ccc(-c4nc5ccccc5[nH]4)cc3)c2)s1 [TCMDC-136917],7.51
12,COc1ccc(-c2ccccc2CNC2Cc3ccccc3C2)cc1S(=O)(=O)NCCN1CCCC1 [TCMDC-132211],56.67
13,CCN1CCCC(Nc2ccnc3cc4ccccc4cc23)C1 (stereo not shown) [TCMDC-123499],94.14
14,N#Cc1cncc(-c2nc3c(N4CCC(N5CCCC5)CC4)cccc3n2CCNCc2ccccc2)c1 [TCMDC-133547],94.76
15,COc1cccc(C(=O)NCc2cccs2)c1OCc1ccccc1 [TCMDC-141234],8.01
16,C=CCNC(=O)CCCN=C(N)N [TCMDC-131668],6.787
17,CCCC[C@@H](C(=O)NCc1ccccc1C(F)(F)F)N1C(=O)CCC1C(=O)Nc1ccc([N+](=O)[O-])cc1 (stereo partly drawn) [TCMDC-141409],20.34
18,COc1ccc(-c2nc(NCc3ccccc3)c3cc(OC)c(OC)cc3n2)cc1 [TCMDC-132018],17.4
19,COc1ccc(OC)c(-c2ccc(=O)n(CC(=O)Nc3cccc4ccccc34)n2)c1 [TCMDC-125146],85.63
20,COc1cc(CCNC(=O)Cc2ccc3ccccc3c2)ccc1OCc1ccccc1 [TCMDC-137227],57.44

row,Compound,% Inhibition [%]
1,CC(C)(C)NC(=O)C(c1ccc(F)cc1)N(C(=O)c1ccc(CN2CCOCC2)o1)c1ccc(C2CCCCC2)cc1 (stereo not shown) [TCMDC-125562],-47.12
2,CS(=O)(=O)CCNCc1cc(-c2cc3ncnc(Nc4ccc(OCc5cccc(F)c5)c(Cl)c4)c3s2)cs1 [TCMDC-138726],-0.4482
3,CCCCCc1cc(O)c2c3c(c(=O)oc2c1)CN(C)CC3 [TCMDC-124170],9.829
4,Cc1ccc(NC(=O)Nc2ccc(I)c(OCCN(C)C)c2)cc1Cl [TCMDC-139122],-20.44
5,CN(CCN)Cc1ccc(-c2ccc(-c3nc4ccc(F)cc4[nH]3)s2)cc1 [TCMDC-132819],40.81
6,Cc1cc(N(C)C)nc(Nc2ccc(NC(=O)c3ccc(F)cc3)cc2)n1 [TCMDC-124723],5.364
7,CCC1(CC)N=C(N)N=C(N)N1OCc1ccc(Cl)c(Cl)c1 [TCMDC-131656],33.88
8,CCCCCCOc1ccc(C(N)=NCc2ccccc2)c2c1CCCC2 [TCMDC-131554],15.01
9,COc1cc(Nc2nccc(N3CCC(NC(=O)Nc4cc(C)ccc4C)C3)n2)cc(OC)c1OC (stereo not shown) [TCMDC-133626],-44.43
10,CN(C)CCN(C)Cc1ccc(-c2ccc(NS(=O)(=O)c3cccc4cccnc34)cc2)cc1 [TCMDC-136474],21.58
11,O=C(O)C1Cc2c([nH]c3ccccc23)C(c2ccc(Cl)cc2Cl)N1 (stereo not shown) [TCMDC-125815],25.42
12,CC(C)N(Cc1ccc(-c2ccc(C(F)(F)F)cc2)cc1)C(=O)Cn1c(SCc2cccc(F)c2F)cc(=O)c2cc(CN3CCCCC3)ccc21 [TCMDC-141593],103.1
13,C=CCn1c(Sc2ccc(C#N)c([N+](=O)[O-])c2)nnc1-c1ccc(OC)cc1 [TCMDC-135605],28.83
14,Cc1c(-c2cccc(C(C)(C)NC3CCN(Cc4ccccc4)CC3)c2)cnc(N)c1C [TCMDC-138300],70.88
15,O=S(=O)(Nc1cccc(CCN2CCCCC2CCN2CCCC2)c1)c1cccc2ccccc12 (stereo not drawn) [TCMDC-134092],40.53
16,COc1ccccc1NC(=O)CSc1nc2cccnc2n1-c1ccccc1OC [TCMDC-123645],66.58
17,CNS(=O)(=O)c1ccc2c(c1)nc(C1CCN(CC3CCC(NC(=O)/C=C/c4ccc(Cl)c(Cl)c4)CC3)CC1)n2C (stereo not drawn) [TCMDC-140374],8.841
18,N#Cc1ccc(-n2cc(C(=O)Nc3ccc4c(c3)CCN(C3CCC3)CC4)c(C(F)(F)F)n2)cc1 [TCMDC-136080],23.35
19,O=C(/C=C/c1ccc(Cl)c(Cl)c1)NC1CCC(CN2CCC(c3c[nH]c4cc(O)ccc34)CC2)CC1 (stereo not drawn) [TCMDC-139642],41.76
20,CCn1c(O)c(N=NC(=S)N2CCCC2)c2ccccc21 [TCMDC-138077],9.29

# Source: paper PMC4552634, “A New Set of Chemical Starting Points with Plasmodium falciparum Transmission-Blocking Potential for Antimalarial Drug Discovery” (PLoS ONE, 2015)
